A short description of experiment [1]: qHTS assay to test for compound auto fluorescence at 535 nm (green) in HEK293 cells (AID 720680).
Experiment [2] can be described thus: qHTS assay to test for compound auto fluorescence at 460 nm (blue) in HEK293 cell free culture (AID 720681). The gist of the method: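 Blue fluorescence (Ex 405/Em 460 nm, triamterene-equivalent) was read immediately after pin transfer of compound or DMSO into medium (DMEM, 10% FBS) without cells.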
The nature of experiment [3]: qHTS assay to test for compound auto fluorescence at 535 nm (green) in HEK293 cell free culture (AID 720682). The procedure, abridged:
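Green-channel intensity (Ex/Em 485/535 nm) was recorded from compound-treated wells containing only DMEM with 10% FBS. Fluorescein provided the equivalency standard.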

Experiment [4] can be described thus: qHTS assay to test for compound auto fluorescence at 590 nm (red) in HEK293 cell free culture (AID 720683). The procedure, abridged: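 Red-channel autofluorescence of compounds in culture medium (DMEM, 10% FBS), no cells, measured at 540/590 nm. Rose Bengal sodium is the reference fluorophore for equivalence.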
Experiment [5] in a line: qHTS assay to test for compound auto fluorescence at 590 nm (red) in HepG2 cell free culture (AID 720684). The gist of the method: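 Plate contents were MEM with 10% FBS plus test compound or DMSO, no cells. Fluorescence was recorded with 540 nm excitation and 590 nm emission.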
A short description of experiment [6]: qHTS assay to test for compound auto fluorescence at 460 nm (blue) in HepG2 cell free culture (AID 720685). The gist of the method: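 Compound (23 nL) or DMSO pinned into cell-free MEM with 10% FBS; blue fluorescence read at 405/460 nm excitation/emission, expressed as auto-fluorescence equivalency to triamterene.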
Experiment [7] can be described thus: qHTS assay to test for compound auto fluorescence at 535 nm (green) in HepG2 cell free culture (AID 720686).
A short description of experiment [8]: qHTS assay to test for compound auto fluorescence at 460 nm (blue) in HepG2 cells (AID 720687). The gist of the method:
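Blue-channel autofluorescence (Ex/Em 405/460 nm, triamterene-equivalent) was measured after 1 hr compound exposure at 37 C, 5% CO2. Cells were HepG2, plated overnight at 37 C in MEM plus 10% FBS.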

In experiment [9] the target is Glucocorticoid receptor (Homo sapiens) (UniProt P04150). The experiment in a line: qHTS assay to identify small molecule agonists of the glucocorticoid receptor (GR) signaling pathway (AID 720691; active means well fitted activation curve with a large enough effect in the signal ratio in the repeat runs, not every such curve was filed as active; the % refers to the signal ratio). The gist of the method:
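qHTS in GR-bla HeLa cells: 4 h settling at 37 C/5% CO2, 18 h compound incubation at 37 C, 2 h LiveBLAzer B/G FRET substrate at room temperature, fluorescence intensity measured.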

Experiment [10] has the same target. Description: qHTS assay to identify small molecule antagonists of the glucocorticoid receptor (GR) signaling pathway (AID 720692; active means well fitted inhibition curve with a large enough effect in the signal ratio in the repeat runs, not every such curve was filed as active; the % refers to the signal ratio; further: potency means the concentration at half of the fitted maximal effect). The procedure, abridged: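 Inhibition of glucocorticoid signalling is measured in HeLa cells with a GRE-controlled beta-lactamase reporter; cells are co-treated with compound and 5 nM dexamethasone (final) for 18 h before FRET substrate readout.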

A short description of experiment [11]: qHTS assay to identify small molecule antagonists of the glucocorticoid receptor (GR) signaling pathway - cell viability counter screen (AID 720693). Further: nearly all actives have a fitted effect of over 55% in size.
The nature of experiment [12]: qHTS assay for identifying genotoxic compounds that show differential cytotoxicity against isogenic chicken DT40 cell lines with known DNA damage response pathways - Rev3 mutant cell line (AID 743014). Further: nearly all actives have a fitted effect of over 55% in size. Further: potency means the concentration at half of the fitted maximal effect.
Experiment [13] can be described thus: qHTS assay to identify small molecule antagonists of the androgen receptor (AR) signaling pathway - cell viability counter screen (AID 743033; further: nearly all actives have a fitted effect of over 45% in size).
A short description of experiment [14]: qHTS assay to identify small molecule antagonists of the androgen receptor (AR) signaling pathway using the MDA cell line - cell viability counter screen (AID 743041; further: nearly all actives have a fitted effect of over 45% in size). The gist of the method:
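R1881-driven MDA-kb2 AR-luc cells, 3,000/well, were dosed with library compounds for 16 h; cell health came from CellTiter-Fluor fluorescence in the reporter wells.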

Experiment [15] can be described thus: qHTS assay to identify small molecule antagonists of the thyroid receptor (TR) signaling pathway - cell viability counter screen (AID 743064). Further: nearly all actives have a fitted effect of over 50% in size. Further: potency means the concentration at half of the fitted maximal effect. The gist of the method:
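In rat pituitary GH3.TRE-Luc reporter cells co-exposed to compound and 1 nM T3 for 23.5 h, cytotoxicity was assessed with CellTiter-Fluor in the same wells, read by fluorescence.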

A short description of experiment [16]: qHTS assay for identifying genotoxic compounds that show differential cytotoxicity against isogenic chicken DT40 cell lines with known DNA damage response pathways - wild type cell line (AID 743012). Further: nearly all actives have a fitted effect of over 60% in size. Further: potency means the concentration at half of the fitted maximal effect. The gist of the method: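 First, wild type DT40 cells were plated at 300 per well and equilibrated about 0.5 h at 37 C/5% CO2. Next, compounds in DMSO were added and exposure lasted 40 h. Finally, CellTiter-Glo was added for 30 min at room temperature and luminescence recorded.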

Experiment [17] can be described thus: qHTS assay for identifying genotoxic compounds that show differential cytotoxicity against isogenic chicken DT40 cell lines with known DNA damage response pathways - Rad54/Ku70 mutant cell line (AID 743015). Further: nearly all actives have a fitted effect of over 60% in size. Further: potency means the concentration at half of the fitted maximal effect.
In experiment [18] the target is Androgen receptor (Homo sapiens) (UniProt P10275). The experiment in a line: qHTS assay to identify small molecule agonists of the androgen receptor (AR) signaling pathway (AID 743036; active means well fitted activation curve with a large enough effect in the signal ratio in the repeat runs, with a control signal flat, not every such curve was filed as active; the % refers to the signal ratio). The gist of the method: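 Cell-based FRET reporter assay: HEK293 line with a UAS-beta-lactamase construct, compounds added in DMSO, 16 h exposure at 37C, then 2 h substrate step at room temperature and fluorescence intensity read.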
Chain of Androgen receptor (Homo sapiens) (P10275 whole entry, looked up): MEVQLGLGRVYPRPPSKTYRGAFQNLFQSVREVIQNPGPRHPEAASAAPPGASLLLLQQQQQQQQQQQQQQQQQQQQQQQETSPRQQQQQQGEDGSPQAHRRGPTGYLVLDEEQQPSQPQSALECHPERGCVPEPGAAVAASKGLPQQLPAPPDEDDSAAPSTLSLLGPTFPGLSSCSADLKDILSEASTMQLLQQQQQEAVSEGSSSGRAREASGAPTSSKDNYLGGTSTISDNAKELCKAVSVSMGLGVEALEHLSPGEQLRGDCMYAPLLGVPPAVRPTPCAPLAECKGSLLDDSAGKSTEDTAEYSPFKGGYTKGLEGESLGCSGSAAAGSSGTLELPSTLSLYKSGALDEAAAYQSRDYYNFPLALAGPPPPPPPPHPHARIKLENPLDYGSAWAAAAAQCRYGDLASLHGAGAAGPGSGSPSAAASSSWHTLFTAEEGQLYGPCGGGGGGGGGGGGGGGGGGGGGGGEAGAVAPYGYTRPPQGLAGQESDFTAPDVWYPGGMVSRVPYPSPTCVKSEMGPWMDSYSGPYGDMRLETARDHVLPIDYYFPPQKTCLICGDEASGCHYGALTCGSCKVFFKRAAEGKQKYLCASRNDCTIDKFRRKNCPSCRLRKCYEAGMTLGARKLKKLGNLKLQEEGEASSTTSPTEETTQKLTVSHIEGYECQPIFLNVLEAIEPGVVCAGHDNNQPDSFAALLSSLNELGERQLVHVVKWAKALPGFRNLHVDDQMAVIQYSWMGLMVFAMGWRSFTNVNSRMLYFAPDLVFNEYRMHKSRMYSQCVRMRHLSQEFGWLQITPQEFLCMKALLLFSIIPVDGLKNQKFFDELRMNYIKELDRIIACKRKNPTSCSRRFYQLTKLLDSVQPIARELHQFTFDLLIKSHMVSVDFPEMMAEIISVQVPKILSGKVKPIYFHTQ

Experiment [19] has the same target. The experiment in a line: qHTS assay to identify small molecule agonists of the androgen receptor (AR) signaling pathway using the MDA cell line (AID 743040; further: nearly all actives have a fitted effect of over 20% in size). The gist of the method: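 After a 5 h incubation at 37C and 0% CO2, MDA-kb2 reporter cells were dosed with compounds in DMSO and kept 16 h under the same conditions. Luciferase activity was then read as luminescence with ONE-Glo.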

Experiment [20] shares this target. The experiment in a line: qHTS assay to identify small molecule antagonists of the androgen receptor (AR) signaling pathway using the MDA cell line (AID 743042; further: nearly all actives have a fitted effect of over 55% in size). The gist of the method:
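Antagonist mode: compounds plus R1881 agonist added to MDA-kb2 AR-luc cells, incubated 16 h at 37C. Luciferase reporter luminescence quantified, with multiplexed CellTiter-Fluor readout for cell viability.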

A number with no mark means an inactive call. Records with an inconclusive call do not appear. The source made the active and inactive calls. Unless noted, the call rests on the fitted dose curve; in most records, active means well fitted curve in the direction sought with a large enough effect in the repeat runs; inconclusive means weak or mixed curves; inactive means no such curve, though single readings can be large; an effect the other way counts as inactive or inconclusive.

Chain of Glucocorticoid receptor (Homo sapiens) (P04150 whole entry, looked up): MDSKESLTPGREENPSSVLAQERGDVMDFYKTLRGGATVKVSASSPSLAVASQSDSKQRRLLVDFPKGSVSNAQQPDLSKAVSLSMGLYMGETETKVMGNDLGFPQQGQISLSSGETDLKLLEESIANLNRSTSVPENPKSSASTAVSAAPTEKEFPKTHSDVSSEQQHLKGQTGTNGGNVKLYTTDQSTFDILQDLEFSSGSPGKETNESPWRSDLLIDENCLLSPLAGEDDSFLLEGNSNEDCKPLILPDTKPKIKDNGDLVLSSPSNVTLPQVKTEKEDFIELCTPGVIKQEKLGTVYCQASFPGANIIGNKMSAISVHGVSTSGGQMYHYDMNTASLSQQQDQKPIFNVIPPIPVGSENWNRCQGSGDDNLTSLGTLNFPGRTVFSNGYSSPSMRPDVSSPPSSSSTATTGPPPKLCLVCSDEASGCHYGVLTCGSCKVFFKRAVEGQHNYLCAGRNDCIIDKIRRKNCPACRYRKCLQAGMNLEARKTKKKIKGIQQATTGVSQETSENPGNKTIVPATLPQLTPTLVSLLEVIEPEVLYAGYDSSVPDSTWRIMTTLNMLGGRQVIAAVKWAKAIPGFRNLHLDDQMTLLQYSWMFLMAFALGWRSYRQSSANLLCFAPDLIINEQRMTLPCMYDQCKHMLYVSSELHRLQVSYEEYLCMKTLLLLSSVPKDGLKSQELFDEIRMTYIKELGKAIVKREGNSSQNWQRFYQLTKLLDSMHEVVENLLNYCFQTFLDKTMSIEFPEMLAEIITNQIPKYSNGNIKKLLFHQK

Consider `CCOC(=O)c1ccccc1C`, for which the compound was called inactive in experiment [1], in [3], in [4], in experiment [5] and in experiment [7]. Besides, the Potency result in experiment [2], in experiment [6], in experiment [8], in experiment [9], in [10] and in experiment [11] was “inactive” in each case. The Potency result in experiment [13], in experiment [14] and in experiment [15] was “inactive” in each case. In addition, the Potency in experiment [12] was 61.1 µM (active).

Regarding `CC(C)CCCC(=O)O`, the outcome in experiment [1], in experiment [3], in experiment [4], in [5] and in [7] was inactive. In addition, the Potency result in experiment [2], in [6], in experiment [8], in experiment [9], in experiment [10] and in [11] was “inactive” throughout. The Potency entry in experiment [16], in [17], in experiment [13], in experiment [18], in experiment [19] and in experiment [14] was “inactive” each time. The Potency result in experiment [20] and in experiment [15] was “inactive” each time.

As for `COCCOC(=O)C1=C(C)NC(C)=C(C(=O)OC/C=C/c2ccccc2)C1c1cccc([N+](=O)[O-])c1` (configuration not stated), the compound was called inactive in [1], in experiment [3], in experiment [4], in experiment [5] and in experiment [7]. For the same compound, the Potency entry in experiment [2], in [6], in [8], in experiment [9] and in [11] was “inactive” in each case. The Potency is 10.7 µM (active) in experiment [10], 13.3 µM (active) in [16], 11.9 µM (active) in experiment [17] and 13.3 µM (active) in experiment [15].

Take `CN1CCN(c2c(F)cc3c(=O)c(C(=O)O)cn4c3c2OCN4C)CC1`: the result in experiment [1], in [3], in [4], in [5] and in experiment [7] was inactive. In addition, the Potency entry in experiment [2], in experiment [6], in experiment [8], in experiment [9], in experiment [10] and in experiment [11] was “inactive” in each case. Also, the Potency entry in [16], in experiment [17] and in experiment [14] was “inactive” in each case.

On to `CO/N=C1\CN(c2nc3c(cc2F)c(=O)c(C(=O)O)cn3C2CC2)CC1CN` (configuration not stated), for which the compound was called inactive in [1], in experiment [3], in [4], in experiment [5] and in experiment [7]. Moreover, the Potency entry in [2], in experiment [6], in experiment [8], in experiment [9], in experiment [10] and in experiment [11] was “inactive” in each case. Moreover, in experiment [13], the Potency entry was “inactive”.

For `Cc1cc(C(=C2C=CC(=Nc3ccc(S(=O)(=O)O)cc3S(=O)(=O)O)C=C2)c2ccc(Nc3ccc(S(=O)(=O)O)cc3)cc2)ccc1N`, the compound was classed as inactive in [1], in [3], in experiment [4], in experiment [5] and in experiment [7]. The Potency result in experiment [2], in experiment [6], in [8], in [9], in experiment [11] and in experiment [16] was “inactive” throughout. Also, the Potency entry in [12], in experiment [13], in [14] and in [15] was “inactive” each time.

Take `O=[N+]([O-])c1cccc(S(=O)(=O)NCCNS(=O)(=O)c2cccc([N+](=O)[O-])c2)c1`: the call in [1], in experiment [3], in experiment [4], in experiment [5] and in experiment [7] was inactive. For the same compound, the Potency entry in [2], in experiment [6], in experiment [8], in [9], in experiment [10] and in experiment [11] was “inactive” each time. Further, the Potency entry in experiment [16], in experiment [17], in experiment [13], in experiment [19], in [14] and in [20] was “inactive” in each case. In addition, the Potency result in experiment [15] was “inactive”.

Values taken from PubChem BioAssay (Tox21).
